# Records with an inconclusive call do not appear. A number with no mark means an inactive call. Activity calls are given as the source filed them. Calls come from the whole dose curve; as a rule, active = well fitted cell-killing curve with a large enough effect; inconclusive = small, poorly fitted or top-dose-only effect; inactive = flat fitted curve, though single readings scatter.
# Experiment: Cellular viability qHTS for adrenocortical cancer (ACC) cell line NCI-H295R (AID 1963990); note: nearly all actives have a fitted effect of over 60% in size
# Details: CellTiter-Glo ATP luminescence, 48 h; series mostly up to 46.1 µM; activity change, negative = viability loss: at the top concentration
# From the text: PI: Naris Nilubol, MD Surgical Oncology Program, National Cancer Institute (NCI) National Institute of Health (NIH), Bethesda, Maryland Adrenocortical cancer (ACC) is a rare malignancy with poor survival outcomes and few treatment options. Currently, mitotane is the only FDA-approved therapy for ACC. Although adjuvant radiation therapy is rarely utilized, it has the potential to improve survival in select cases. Through a quantitative high-throughput drug screen (qHTS), we identified auranofin (AF), a thioredoxin reductase (TXNRD) inhibitor, as a promising candidate drug. This study aims to evaluate whether AF can enhance the efficacy of radiation therapy in the treatment of ACC. Two human ACC cell lines, SW-13 and NCI-H295R, were screened using the National Center for Advancing Translational Sciences (NCATS) Pharmaceutical Collection (NPC) and the Mechanism Interrogation PlatE (MIPE) library (~4,991 compounds). CellTiter-Glo (Cat # G7570, Promega, Madison, WI) was utilized to measure cell viability. Described herein are the results of the corresponding viability assay.
# PROTOCOL TABLE (as described by Inglese J, Shamu CE and Guy RK. 2007) SEQUENCE No. (e.g., 1, 2, 3, etc.); […] (e.g., Cells, Incubation, Reagent, etc.); VALUE; DESCRIPTION. 1; Cells; 5 uL; white, solid-bottom, 1536-well tissue-culture treated plates. 2; Time; overnight culture at 37C with 5% CO2. 3; Compounds and control; 23 nL; Kalypsis pin tool (Wako USA) equipped with a 1536-well pin head to transfer to the assay plates. 4; Time; 48 hours; 37C with 5% CO2. 5; Reagent; 4 uL; CellTiter-Glo luminescent substrate mix. 6; Time; 20 min at room temperature. 7; Detection; Luminescence; ViewLux plate reader NOTES (numbers refer to Sequence numbers above) 1. NCI-H295R cells were harvested from a T175 flask and resuspended in ITS-supplemented DMEM serum-free medium at a concentration of 300 000 cells/mL. Then 5 uL of resuspended cells were dispensed into each well of white, solid-bottom, 1536-well tissue-culture-treated plates using a multidrop combi dispenser. The plates were covered with stainless steel gasket lids. 2-3. The plates were cultured overnight at 37C with 5% CO2. Twenty-three nL of compounds (eight selected concentrations from the NPC / MIPE) or positive control (10 mM stock of bortezomib) in DMSO was transferred to each well of the assay plate using a pin tool (Kalypsys, San Diego, CA, USA). The final concentration of the compounds in the 5 uL assay volume ranged from 0.5 nM to 46 uM. 4-6. After 48 hours of incubation at 37C and 5% CO2, 4 uL of CellTilter-Glo luminescent substrate mix (Promega, Madison, WI, USA) was added to each well. Then the plates were incubated for 20 minutes at room temperature. 7. After incubation, luminescence was measured using a ViewLux plate reader (PerkinElmer, Waltham, MA, USA) with a clear filter was used to measure the number of metabolically competent cells. To determine compound activity in the qHTS assay, the titration-response data for each sample was plotted and modeled by a four-parameter logistic fit yielding IC50 and efficacy (maximal response) values. Raw plate reads for each titration point were normalized relative to positive control ([…], 100% inhibition) and DMSO-only wells (basal, 0%). REFERENCES: Inglese J, Shamu CE and Guy RK, Reporting data from high throughput screening of small molecule libraries, Nature Chemical Biology, 2007, 3(8): 438-441. doi.org/10.1038/nchembio0807-438.
Compound,"activity change, negative = viability loss",Potency
O=C(O)c1c(O)c(-c2ccccc2)nc2ccccc12,-12.2%,
O=C(NO)c1cnc(NC2(c3cccc(F)c3)CCCCC2)nc1,,3.16 µM (active)
C=CCN(/C=C1\C(=O)O[C@@H](COC)[C@]2(C)C1=C(O)C(=O)C1=C2[C@@H](OC(C)=O)C[C@]2(C)C(=O)CC[C@H]12)CC=C,,28.2 µM (active)
CC(O)c1cc(C(=O)N[C@@H](C)Cn2ccc(-c3ccc(C#N)c(Cl)c3)n2)n[nH]1 (stereo not given in full),0.758%,
COc1ccc([C@@H]2Sc3ccccc3NC(=O)[C@@H]2O)cc1,,23.1 µM (active)
OCCN1CCN(CCCN2c3ccccc3C=Cc3ccccc32)CC1,-28%,
O=C1NCN(c2ccccc2)C12CCN(CCCC(c1ccc(F)cc1)c1ccc(F)cc1)CC2,,3.26 µM (active)
C[C@H]1CN(C2COC2)CCN1c1ccc(Nc2cc(-c3ccnc(N4CCn5c(cc6c5CC(C)(C)C6)C4=O)c3CO)cn(C)c2=O)nc1,-1.69%,
NS(=O)(=O)Oc1ccc2c3c(c(=O)oc2c1)CCCCC3,-1.46%,
COc1ccc(/C=C/C(=O)c2ccc(OC)cc2OC)cc1,,9.2 µM (active)
CCOC(=O)C1=C(C)NC(C)=C(C(=O)OC)C1c1cccc([N+](=O)[O-])c1 (stereo not given),,16.4 µM (active)
CCc1cccc(N(C)C(N)=Nc2cccc3ccccc23)c1,,20.6 µM (active)
O=C(CCBr)N1CCN(C(=O)CCBr)CC1,-12.9%,
C[C@H](N)C(=O)N[C@@H](C)C(=O)NC1[C@H]2CN(c3nc4c(cc3F)c(=O)c(C(=O)O)cn4-c3ccc(F)cc3F)C[C@@H]12 (stereo not given in full),-15.9%,
NCCNc1cccc2ccccc12,,20.6 µM (active)
NC(=O)n1c(O)c(C(=O)c2cccs2)c2cc(Cl)ccc21,,9.2 µM (active)
CN(C(=O)CCCOc1ccc2[nH]c(=O)ccc2c1)C1CCCCC1,-8.37%,
O=C(Cc1ccccc1)Nc1nnc(CCSCCc2nnc(NC(=O)Cc3ccccc3)s2)s1,0.107%,
O=C(CCCN1CCC(O)(c2ccc(Br)cc2)CC1)c1ccc(F)cc1,-0.419%,
c1ccc2occc2c1,-22.6% [at 92.7 µM],

Compound,"activity change, negative = viability loss",Potency
NC(=O)c1c(OCc2c(F)cc(Br)cc2F)nsc1NC(=O)NCCCCN1CCCC1,,22.4 µM (active)
N[C@H](C(=O)O)[C@@H](O)c1ccc(O)c(O)c1,-18.1%,
Cn1cc(/C=C2\C(=O)Nc3cccnc32)c2ccccc21,-21.5%,
Cc1ccc(NC(=O)c2ccc(CN3CCN(C)CC3)cc2)cc1Nc1nccc(-c2cccnc2)n1,,25.1 µM (active)
C=C[C@@H]1CN2CCC1C[C@H]2[C@H](O)c1ccnc2ccc(OC)cc12 (stereo not given in full),1.4%,
NC(=S)N/N=C/c1ncccc1N,-1.6%,
COc1ccc(S(=O)(=O)NCc2ccc(C(=O)NCCc3ccc(Cl)cn3)cc2)cc1,-20.4%,
CC(=C(CCOC(=O)C(C)C)SSC(CCOC(=O)C(C)C)=C(C)N(C=O)Cc1cnc(C)nc1N)N(C=O)Cc1cnc(C)nc1N,-16.7%,
CCCCOC(=O)c1ccc(N)cc1,-16.9%,
NNC(=O)CP(=O)(c1ccccc1)c1ccccc1,,16.4 µM (active)
CCOC(=O)N1CCC(Nc2ccc(Cl)cc2N)CC1,,16.4 µM (active)
CCCCN(CCCC)C(C(N)=O)c1ccc(OC)cc1 (stereo not given),-5.63%,
O=C(C1CCCCC1)N1CC(=O)N2CCCc3ccccc3C2C1 (stereo not given),,29.1 µM (active)
CCC(=O)Oc1ccc2c(c1)CC[C@@H]1[C@@H]2CC[C@@]2(C)[C@H]1C[C@@H](OC(=O)CC)[C@@H]2OC(=O)CC,-21.1%,
O=C1NC(=O)/C(=C/c2ccc3nccnc3c2)S1,-24.2%,
COC(=O)N(CC(=O)O)Cc1cccc(OCc2nc(-c3ccc(Cl)cc3)oc2C)c1,-17.1%,
O=C(CCCN1CCN(c2ccccn2)CC1)c1ccc(F)cc1,3.03%,
OC(CCN1CCCCC1)(c1ccccc1)C1CCCCC1 (stereo not given),,4.61 µM (active)
Cc1c(Cl)cccc1S(=O)(=O)Nc1nc(CCN2CCOCC2=O)cs1,5.08%,
COc1ccc(-n2nc(CCC(=O)N(C)O)cc2-c2ccc(Cl)cc2)cc1,,16.4 µM (active)
